Rows were chosen to be rich in hits. Some 19% of all compounds tested hit in one or more screens of this group.
Gal4-VP16 FLuc: counter-screen for ROR gamma inhibitors: Gal4-VP16 reporter | Drosophila S2 Gal4-VP16 UAS-luciferase, luminescence, 20 h | Potency, µM (top dose mostly 53.6 µM), without a hit: at the highest dose activity, negative = inhibition, usual class: inhibitors | actives 3.5% (n = 310,000) | AID 2546;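 further: Gal4-VP16 expression switched on by copper sulfate through the metallothionein promoter; nearly all actives have a fitted effect of over 50% in size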
DT40 TDP1 no CPT: qHTS for Inhibitors of human tyrosyl-DNA phosphodiesterase 1 (TDP1): qHTS in cells in absence of CPT; actives 15% (n = 420,000); DT40 Tdp1-/- hTDP1 cells, no CPT, ATP luminescence, 48 h; Potency, µM (top dose mostly 46.2 µM), for the others: at the highest dose activity change, negative = growth inhibition, hits mostly inhibitors; further: nearly all actives have a fitted effect of over 55% in size
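Luminescent ATP content (CellTiter-Glo) served as the growth readout. Knockout chicken DT40 cells expressing human TDP1 were exposed to compounds without camptothecin for a minimum 48 hr at 37 °C.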
RORgamma inh: inhibitors of mouse ROR gamma transcriptional activity; actives 5.4% (n = 310,000); Potency, µM (doses to about 53.6 µM), inactives show at the highest dose activity change, negative = inhibition, hits mostly inhibitors; Drosophila S2 Gal4-RORgamma UAS-luciferase reporter, 20 h; P51450; further: nearly all actives have a fitted effect of over 60% in size
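In this cell-based reporter format, copper sulfate (700 uM final) drives Gal4–ROR gamma fusion expression from a metallothionein promoter in Drosophila Schneider cells; compounds preincubated 1 hr, reporter read after 20 hr at ambient temperature.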
TDP1 inh: inhibitors of human tyrosyl-DNA phosphodiesterase TDP1 | Potency, µM (series often up to 130 µM), without a hit: at the highest dose activity change, negative = inhibition, usual class: inhibitors | AID 485290 | Q9NUW8 | actives 0.28% (n = 350,000) | recombinant TDP1, AlphaScreen DNA substrate cleavage; further: nearly all actives have a fitted effect of over 40% in size
Target sequence (Q9NUW8 whole entry, looked up): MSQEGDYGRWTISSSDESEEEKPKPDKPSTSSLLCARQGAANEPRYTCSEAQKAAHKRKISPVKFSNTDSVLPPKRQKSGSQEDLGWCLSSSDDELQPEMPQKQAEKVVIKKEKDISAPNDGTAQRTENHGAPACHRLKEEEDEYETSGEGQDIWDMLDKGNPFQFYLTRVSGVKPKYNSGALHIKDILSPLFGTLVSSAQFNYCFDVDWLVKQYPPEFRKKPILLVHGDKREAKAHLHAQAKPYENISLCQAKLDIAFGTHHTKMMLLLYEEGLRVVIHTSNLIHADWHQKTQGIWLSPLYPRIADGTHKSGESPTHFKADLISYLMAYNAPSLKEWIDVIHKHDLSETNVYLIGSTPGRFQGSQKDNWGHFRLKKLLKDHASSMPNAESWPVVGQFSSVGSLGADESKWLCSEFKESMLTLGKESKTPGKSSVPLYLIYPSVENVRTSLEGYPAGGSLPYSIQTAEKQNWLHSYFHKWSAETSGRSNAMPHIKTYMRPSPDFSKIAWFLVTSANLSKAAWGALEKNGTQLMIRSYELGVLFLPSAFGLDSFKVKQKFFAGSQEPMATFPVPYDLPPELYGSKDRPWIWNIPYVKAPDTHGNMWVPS
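Here, a 5' biotin and 3' phosphotyrosine-FITC DNA oligonucleotide reports Tdp1 activity: intact substrate bridges AlphaScreen beads, while cleavage leaves a 3' phosphate and drops signal. All incubations at room temperature.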
DT40 TDP1 CPT: DT40-hTDP1 cell growth loss with CPT | actives 12% (n = 420,000) | chicken DT40 Tdp1-/-;hTDP1 cells + 20 nM CPT, ATP luminescence, 48 h | Potency, µM (series often up to 46.2 µM), for the others: at the highest dose activity change, negative = growth inhibition, most hits filed as inhibitors | AID 686979; further: nearly all actives have a fitted effect of over 55% in size
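Chicken DT40 Tdp1-/- cells stably complemented with human TDP1 were seeded at 400 cells/well in medium containing 20 nM camptothecin, exposed to pin-transferred compounds, and grown at 37 °C for at least 48 hr. Viability was read as ATP luminescence.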
Active calls of the source: *; ? = inconclusive; nt = not tested or not shown; [ ] = remark or other dose. The call rests on the fitted dose curve; in most records, active means well fitted curve in the direction sought with a large enough effect; inconclusive means small, poorly fitted or top-dose-only effect, or another doubt; inactive means no such curve, though single readings can be large; an effect the other way counts as inactive or inconclusive. On the % scale 0 is the no-effect control and ±100 the full control effect; potency means the concentration at half of the fitted maximal effect.

SMILES | Gal4-VP16 FLuc | DT40 TDP1 no CPT | RORgamma inh | TDP1 inh | DT40 TDP1 CPT
O=C(NCCCN1CCN(c2ccccc2)CC1)c1nnc(Cc2ccc(F)cc2)o1 | nt | 26µM* | nt | 3% | ?
CC(C(=O)N/N=C/c1ccc(N(C)C)c(Br)c1)N(c1ccccc1)S(C)(=O)=O (configuration not stated) | -4% | 9.2µM* | 21% | 2% | ?
COc1ccc(Br)cc1CN(C)CC(=O)Nc1cccc(S(N)(=O)=O)c1 | -3% | -28% | 0% | 2% | 1%
CC(C)NC(=O)[C@@H]1CSC2c3ccccc3C(=O)N21 (some centres not stated) | 13% | 1% | -22% | nt | 5%
Cc1nonc1C1CCCN1Cc1nc(-c2ccccc2Cl)oc1C (configuration not stated) | -6% | 15µM* | -36% | 0% | ?
CCc1cccc(NC(=O)CSc2ncc3c(n2)-c2ccc(Cl)cc2N(Cc2ccccc2)S3(=O)=O)c1 | nt | 16µM* | nt | -5% | 18µM*
Cc1ccc(/C=C/C(=O)OC(C)C(=O)Nc2ccc(Cl)cn2)o1 (configuration not stated) | 20% | 16µM* | 59% | 2% | 13µM*
Cc1cc(C)n2ncc(C(=O)NCc3ccc(Cl)cc3)c2n1 | -13% | -24% | 8% | -5% | -16%
CC(=O)NC(=S)NNC(=O)COc1ccc([N+](=O)[O-])cc1 | -2% | -28% | -11% | 3% | -1%
O=C(N/N=C/c1cc([N+](=O)[O-])ccc1O)C1CCCCC1 | 2.5µM* | 4.6µM* | 0.5µM* | 10% | 5.2µM*
Cc1ccc(C(=O)CSc2nccn2-c2ccccc2)cc1 | ? | ? | 10µM* | 3% | ?
COc1ccc(N2CCN(C(=O)CN(c3ccc(Br)cc3)S(C)(=O)=O)CC2)cc1 | -1% | ? | 30% | 2% | ?
N#Cc1ccc(C(=O)NCC(c2ccco2)N2CCCCC2)cc1 (configuration not stated) | 18% | 5% | 0% | -2% | 4%
COc1ccc(C2C(C#N)=C(SC)NC3=C2C(=O)CC(C)(C)C3)cc1 (configuration not stated) | -11% | 8.2µM* | ? | 2% | 6.5µM*
COc1ccc(C(CC(=O)O)NC(=O)COc2ccccc2OC)cc1OC (configuration not stated) | -1% | 1% | -1% | 3% | 3%
CCOc1ccc(CCNC(=O)C(CC(C)C)N2Cc3ccccc3C2=O)cc1OCC (configuration not stated) | nt | 9.2µM* | nt | 4% | 10µM*
CSc1ccc(/C=N/n2c(Cc3ccc(Br)cc3)n[nH]c2=S)cc1 | -1% | ? | ? | 10% | ?
O=C(Nc1cccc(Cl)c1)N(Cc1nc2ccccc2c(=O)[nH]1)Cc1cccs1 | -65% | 23µM* | ? | 1% | 23µM*
CCNc1nc(NC(C)C)nc(SCCOC(=O)c2ccccc2)n1 | 2% | ? | -3% | -5% | 15µM*
CCCn1c(N)c(C(=O)CSc2nc(C)cs2)c(=O)[nH]c1=O | 3% | 15µM* | -2% | 2% | ?
CCc1ccccc1Nc1cc(C(=O)NC2CCC(C)CC2)c2ccccc2n1 (configuration not stated) | nt | ? | nt | 7% | 12µM*
CC(NC(=O)Cn1nc(-c2ccccc2)ccc1=O)c1ccccc1 (configuration not stated) | 4% | -23% | -3% | 4% | -8%
Cn1ncc(Br)c1C(=O)N1CCN(C(=O)c2ccco2)CC1 | -2% | 10% | -12% | 3% | -7%
C=CCC[C@@H](Cc1ccc(F)cc1)C(=O)OCCNC(=O)[C@@H](CC=C)CC(=O)N(CCO)Cc1ccccc1 | nt | 21µM* | nt | -1% | 21µM*
